Experimental data from PubChem BioAssay (EPA / NIEHS).
“And” between values parts separate entries of the source, which are not always exact repeats. Identical values can stand only once. Results filed as inconclusive are left out. A structure can be active in one record and inactive in another. The source made the active and inactive calls. The calls were made as follows: active = hit-call score of the fitted dose curve at least 0.9, where 1 is the maximum; inconclusive = response in the unintended direction; inactive = score below 0.9.

Assay: CCTE_Simmons_CellTiterGLO_HEK293T: Viability Assessment in CCTE's Assays for Thyroperoxidase (TPO) Inhibition, Simmons Lab (AID 2283665);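 as to AC50: cells exposed to compound for 24 h before readout; actives reduce ATP signal below DMSO vehicle meaning cytotoxicity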
Description: CCTE_Simmons_CellTiterGLO_HEK293T is a cell-based, single-readout assay that uses HEK293T, a human kidney cell line, with measurements taken at 24 hours after chemical dosing in a 384-well plate.CCTE_Simmons_CellTiterGLO_HEK293T is the assay component measured from the CCTE_Simmons_CellTiterGLO_HEK293T assay. It is designed to make measurements of ATP content, a form of viability reporter, as detected with bioluminescence signals by Luciferase-coupled ATP quantitation technology. This is a secondary cytotoxicity assay to CCTE_Simmons_AUR_TPO to estimate a cellular tolerance limit.Data from the assay component CCTE_Simmons_CellTiterGLO_HEK293T was analyzed at the endpoint, CCTE_Simmons_CellTiterGLO_HEK293T, in the positive analysis fitting direction relative to DMSO as the negative control and baseline of activity. Using a type of viability reporter, measures of ATP content for loss-of-signal activity can be used to understand the viability. This assay was run in parallel with aeid 1508 as a means of indicating the range of chemical cytotoxicity or reactivity. To generalize the intended target to other relatable targets, this assay endpoint is annotated to the cell cycle intended target family, where the subfamily is cytotoxicity.
Human HEK293T cells (GenHunter; Nashville, Tennessee) were seeded overnight in 384-well, solid white assay plates (Greiner, BioExpress) at a density of 10 000 cells per well in 65 ul Dulbecco's Modified Eagle Medium (Life Technologies; Carlsbad, California) supplemented with 1% fetal bovine serum (HyClone; Logan, Utah). Test compounds were administered using the HDRT as described earlier to achieve a 0.5% final DMSO concentration. Cells were then incubated at 37C for 24 hr in a humidified 5% CO2 incubator. Cell Titer Glo (Promega; Madison, WI) reagent (25 ul) was then added by the BioTek MicroFlo and microplates were incubated at room temperature in the dark for 20min. Plates were read on a plate reader (FLUOStar Optima) using an endpoint luminescence protocol (top read). Three biological replicates of technical singles were run for every chemical concentration tested. A titrated range of DCNQ served as a positive control on each plate of the cytotoxicity screening assay.Test chemicals were administered as a titrated series of 8 concentrations from 5 nM up to 87.5 uM [final] for 24 hours prior to single endpoint detection. Three biological replicates of technical singles were run for every chemical concentration tested. Dimethylsulfoxide [DMSO] was used as the vehicle control. Dichlone [DCNQ] was used as the positive control and was administered as a titrated series of 8 concentrations from 1 nM up to 100 uM [final].

SMILES | AC50 | outcome
CCOP(=S)(OCC)Oc1cc(C)nc(C(C)C)n1 | 83.2 µM (active) | 
CCOP(=S)(OCC)OC(Cl)C(Cl)(Cl)Cl (configuration not stated) | 64.7 µM (active) | 
CN(C)[C@@H]1C(=O)C(C(N)=O)=C(O)[C@@]2(O)C(=O)C3=C(O)c4c(O)cccc4[C@@](C)(O)[C@H]3[C@H](O)[C@@H]12 | 5.47 µM (active) and 53.8 µM (active) | inactive
CCCOCC(=Nc1ccc(Cl)cc1C(F)(F)F)n1ccnc1 | 21.3 µM (active) | 
CSC1=N[C@@](C)(c2ccccc2)C(=O)N1Nc1ccccc1 |  | inactive
CCOP(=O)(SC(C)CC)N1CCSC1=O (configuration not stated) |  | inactive
C=C(C)[C@H]1Cc2c(ccc3c2O[C@@H]2COc4cc(OC)c(OC)cc4[C@@H]2C3=O)O1 |  | inactive
CCOP(=S)(OCC)Oc1ccc2c(C)c(Cl)c(=O)oc2c1 |  | inactive
CCC(=NOC/C=C/Cl)C1=C(O)CC(C2CCOCC2)CC1=O (configuration not stated) |  | inactive
CC1(C(=O)Nc2ccc(O)c(Cl)c2Cl)CCCCC1 | 82.2 µM (active) | 
CCC(=O)Nc1ccc(Cl)c(Cl)c1 |  | inactive
COP(=O)(NC(C)=O)SC (configuration not stated) |  | inactive
O=c1ccc(=O)[nH][nH]1 |  | inactive
CCOP(=S)(OCC)Oc1ccc([N+](=O)[O-])cc1 |  | inactive
COP(=O)(OC)SCn1c(=O)oc2cc(Cl)cnc21 |  | inactive
N#CSCSC#N | 9.47 µM (active) | 
S=C1NCCN1 |  | inactive
CCCSP(=O)(OCC)Oc1ccc(Br)cc1Cl (configuration not stated) | 41.5 µM (active) | 
CCOP(=S)(Oc1cnc(C(C)(C)C)nc1)OC(C)C (configuration not stated) | 31.4 µM (active) | 
CCCSP(=O)(OCC)SCCC |  | inactive
CCOC(=O)CC(SP(=O)(OC)OC)C(=O)OCC (configuration not stated) |  | inactive
